These results are taken from PubChem BioAssay (NCI).

This is part of a sample that, as a whole, favours compounds with a hit. Of some 83,000 tested, about 20% had one in any assay.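 Plates (96-well) were seeded with cells, treated with compound at one concentration, and incubated for 48 hours before percent growth was determined.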 Values without a mark were called inactive. How the source made its calls: active means growth percent below 10; inactive means the rest.

For this assay, the system named is IGROV1 ovarian. Kind of assay: NCI-60 one-dose screen, 48 h (100 = growth as untreated, 0 = no growth, -100 = all killed). The note with it: 10 µM unless noted.
Take `O=C1c2ccccc2C(=Cc2ccccc2)c2ccccc21`: the growth was 40%. `N#CC1=C(N)Oc2c(sc3c(F)cccc23)C1c1ccc(Cl)cc1` (stereo not drawn): the growth is 33.3%. Regarding `O=C(Nc1ccc(/C=C2\SC(=O)N(Cc3ccc(OC(F)(F)F)cc3)C2=O)cc1)c1ccc(Cl)c([N+](=O)[O-])c1`, the growth was 79.9%. As for `C[C@@H](C(=O)O)c1ccc2c3cc(Cl)ccc3n(Cc3cc(=O)oc4ccc(Cl)cc34)c2c1`, the growth is 74.2%.

Consider `Cn1c(=O)c2c(nc(Br)n2CC(=O)Nc2ccc(F)cc2)n(C)c1=O`, for which the growth was 107%. For the compound `COC(=O)C(N)CSC(c1ccccc1)(c1ccccc1)c1ccccc1` (stereo not drawn), the growth was 28.6%. On to `NS(=O)(=O)c1ccc(CCNC(=O)/C=C/c2ccc(Cl)cc2)cc1`, for which the growth is 91.7%. For the compound `C[C@H]1[C@H]2C3=CC[C@@H]4[C@@]5(C)C/C(=C/c6ccco6)C(=O)C(C)(C)[C@@H]5CC[C@@]4(C)[C@]3(C)CC[C@@]2(C(=O)N2CCOCC2)CC[C@@H]1C`, the growth was 56.5%. Regarding `COC1=C(Br)C(=O)C(OC)=C(Br)C1=O`, the growth is 111%. As to `Cn1cc(-c2csc(-c3cn(CCN)c4ccc(F)cc34)n2)c2cccnc21`, the growth is 39.6%. As for `O=C1/C(=C\c2ccco2)SC(=S)N1CCc1ccc(O)cc1`, the growth is 94.6%. As to `COc1cccc(-c2nn(-c3ccccc3)cc2-c2ccnc(NCCNS(=O)(=O)c3ccccc3)c2)c1`, the growth was 33.6%.

Consider `C[C@]12CC[C@@H]3c4ccc(O)cc4CC[C@H]3[C@@H]1C[C@H](O)[C@@H]2O`, for which the growth is 98%.
